# Data reported in the supplement of paper PMC10849652.
# Targets with a hit are over-represented here; the source holds about 7,900 in all. About 0.6% of all pairs of compound and target were hits. A number with no mark means an inactive call.
# Tests used:
# Test in all cases: log2 fold change, soluble protein after heating vs DMSO (PISA); higher = thermal stabilisation; K562 cells, 10 uM, 30 min; active = over 0.2 and 3.5 SD of the protein, either way, in both replicates (recomputed)
# [1] = compound: C#Cc1cccc(Nc2ncnc3cc(OCCOC)c(OCCOC)cc23)c1 [erlotinib]
# Method in brief: (§1)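 K562 cells at 2×10^6 cells/mL were given 10 μM compound for 30 min. Aliquots then went through 3 min of heating across 48°C-58°C, were pooled, and were extracted in PBS with 0.5% NP-40 at 4°C, and the supernatant after 21,000xg for 90 min was quantified by TMTpro 16plex LC-MS/MS with channel sums equalised. Thermal stability relative to control samples, from duplicates, is given as log2 fold change.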
# [2] = compound: C/C(=N\NC(=O)C1=CC(=CC=C1)S(=O)(=O)N2CCOCC2)/C3=C(C=CC(=C3)Cl)O
# Method in brief: as §1
# [3] = compound: C1=CC(=C(C=C1Cl)C2=NC3=NC=CN=C3C(=N2)NC4=CC=NC=C4)F
# Method in brief: as §1
# [4] = compound: C1=CC(=CC=C1C2=NC3=C(N2)C=C(C=C3)C(=O)N)OC4=CC=C(C=C4)Cl
# Method in brief: as §1
# [5] = compound: C1=CC2=C(C=CC(=C2)/C=C\3/C(=O)NC(=NCC4=CC=CS4)S3)N=C1
# Method in brief: as §1
# [6] = compound: C1=CC2=NC=CN=C2C=C1/C=C/3\C(=O)NC(=O)S3
# Method in brief: as §1
# [7] = compound: C1=CC=C(C=C1)C2=NC(=C(N2)C3=CC=NC=C3)C4=CC(=C(C=C4)Cl)O
# Method in brief: as §1
# [8] = compound: C1=CC=C2C(=C1)C3=NNC4=CC=CC(=C43)C2=O
# Method in brief: as §1
# [9] = compound: C1CCN(C1)C(=O)NC2=CC=CC(=C2)NC3=NC=C(C(=N3)NCCC4=CN=CN4)Br
# Method in brief: as §1
# [10] = compound: C1CN(CCC1(CC2=CC=C(C=C2)Cl)N)C3=NC=NC4=C3C=CN4
# Method in brief: as §1
# Sequence of UniProt Q14137 (Q14137 whole entry, looked up): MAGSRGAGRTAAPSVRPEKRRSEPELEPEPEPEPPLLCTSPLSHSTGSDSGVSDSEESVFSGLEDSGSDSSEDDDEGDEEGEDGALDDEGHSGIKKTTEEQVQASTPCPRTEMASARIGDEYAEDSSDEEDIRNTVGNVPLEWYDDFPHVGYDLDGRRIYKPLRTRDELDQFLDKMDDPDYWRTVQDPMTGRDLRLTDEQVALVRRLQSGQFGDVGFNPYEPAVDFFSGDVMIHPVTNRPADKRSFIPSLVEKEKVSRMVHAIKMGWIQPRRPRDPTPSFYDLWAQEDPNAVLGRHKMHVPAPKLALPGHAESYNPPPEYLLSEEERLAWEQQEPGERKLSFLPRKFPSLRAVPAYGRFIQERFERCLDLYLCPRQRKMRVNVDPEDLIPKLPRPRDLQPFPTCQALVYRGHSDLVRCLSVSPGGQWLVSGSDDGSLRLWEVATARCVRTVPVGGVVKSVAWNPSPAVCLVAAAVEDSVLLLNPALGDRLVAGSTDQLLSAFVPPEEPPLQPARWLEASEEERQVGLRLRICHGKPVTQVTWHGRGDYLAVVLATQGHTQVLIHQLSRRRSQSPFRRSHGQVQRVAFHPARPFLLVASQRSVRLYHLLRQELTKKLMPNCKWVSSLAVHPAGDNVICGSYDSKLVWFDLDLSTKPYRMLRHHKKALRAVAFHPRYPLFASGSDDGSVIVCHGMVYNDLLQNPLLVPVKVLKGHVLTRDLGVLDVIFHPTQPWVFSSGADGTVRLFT
# Sequence of UniProt O95870 (O95870 whole entry, looked up): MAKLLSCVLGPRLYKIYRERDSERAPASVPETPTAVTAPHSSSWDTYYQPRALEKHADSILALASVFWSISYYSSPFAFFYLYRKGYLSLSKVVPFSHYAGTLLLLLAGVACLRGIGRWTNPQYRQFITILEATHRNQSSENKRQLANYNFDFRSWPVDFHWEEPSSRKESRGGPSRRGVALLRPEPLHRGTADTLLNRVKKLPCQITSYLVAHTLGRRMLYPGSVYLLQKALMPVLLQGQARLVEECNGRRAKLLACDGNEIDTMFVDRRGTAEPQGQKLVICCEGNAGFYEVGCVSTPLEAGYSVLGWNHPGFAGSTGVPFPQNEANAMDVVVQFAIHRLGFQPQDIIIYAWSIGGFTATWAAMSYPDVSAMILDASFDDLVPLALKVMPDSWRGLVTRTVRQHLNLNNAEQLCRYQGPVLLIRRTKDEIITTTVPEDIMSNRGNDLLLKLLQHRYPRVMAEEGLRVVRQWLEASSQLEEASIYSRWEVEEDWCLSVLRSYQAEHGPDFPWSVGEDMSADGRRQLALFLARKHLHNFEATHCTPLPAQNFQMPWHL
# Sequence of UniProt P08758 (P08758 whole entry, looked up): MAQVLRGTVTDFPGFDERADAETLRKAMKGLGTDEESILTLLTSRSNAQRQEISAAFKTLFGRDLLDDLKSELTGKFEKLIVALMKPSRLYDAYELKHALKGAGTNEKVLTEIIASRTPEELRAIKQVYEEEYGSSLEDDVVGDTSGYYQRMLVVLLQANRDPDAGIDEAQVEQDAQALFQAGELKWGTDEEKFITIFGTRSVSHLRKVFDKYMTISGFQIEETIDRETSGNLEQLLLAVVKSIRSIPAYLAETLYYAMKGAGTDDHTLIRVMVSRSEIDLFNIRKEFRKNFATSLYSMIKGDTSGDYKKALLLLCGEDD
# Sequence of UniProt Q9ULX6 (Q9ULX6 whole entry, looked up): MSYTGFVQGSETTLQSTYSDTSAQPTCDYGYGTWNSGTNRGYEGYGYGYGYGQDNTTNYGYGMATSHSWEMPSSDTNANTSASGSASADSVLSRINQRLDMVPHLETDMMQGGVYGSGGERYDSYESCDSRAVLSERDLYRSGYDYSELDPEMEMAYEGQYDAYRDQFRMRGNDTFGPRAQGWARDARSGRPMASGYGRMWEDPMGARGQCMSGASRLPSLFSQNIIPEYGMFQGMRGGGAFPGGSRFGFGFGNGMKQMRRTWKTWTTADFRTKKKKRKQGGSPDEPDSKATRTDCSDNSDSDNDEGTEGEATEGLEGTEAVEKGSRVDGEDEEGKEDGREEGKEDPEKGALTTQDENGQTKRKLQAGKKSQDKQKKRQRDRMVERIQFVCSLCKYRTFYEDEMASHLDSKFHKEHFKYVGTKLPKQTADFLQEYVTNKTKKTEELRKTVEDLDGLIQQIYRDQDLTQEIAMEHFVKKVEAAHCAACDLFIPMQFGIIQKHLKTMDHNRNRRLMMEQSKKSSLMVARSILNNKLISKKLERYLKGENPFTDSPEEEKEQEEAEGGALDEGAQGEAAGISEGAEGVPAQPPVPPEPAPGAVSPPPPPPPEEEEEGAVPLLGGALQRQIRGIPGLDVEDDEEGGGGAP
# Sequence of UniProt P11310 (P11310 whole entry, looked up): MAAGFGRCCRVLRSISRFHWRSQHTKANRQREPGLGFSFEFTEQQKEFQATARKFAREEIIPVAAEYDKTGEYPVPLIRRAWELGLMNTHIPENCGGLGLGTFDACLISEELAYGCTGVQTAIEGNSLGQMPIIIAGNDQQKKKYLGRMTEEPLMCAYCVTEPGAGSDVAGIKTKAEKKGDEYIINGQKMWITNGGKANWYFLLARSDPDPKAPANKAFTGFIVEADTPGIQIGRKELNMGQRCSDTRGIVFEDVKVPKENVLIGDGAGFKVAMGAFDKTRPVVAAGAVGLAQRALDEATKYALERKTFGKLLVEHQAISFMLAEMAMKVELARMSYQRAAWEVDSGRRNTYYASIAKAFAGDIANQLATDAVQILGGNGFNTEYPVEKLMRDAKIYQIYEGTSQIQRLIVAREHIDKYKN
# Sequence of UniProt Q9Y6H3 (Q9Y6H3 whole entry, looked up): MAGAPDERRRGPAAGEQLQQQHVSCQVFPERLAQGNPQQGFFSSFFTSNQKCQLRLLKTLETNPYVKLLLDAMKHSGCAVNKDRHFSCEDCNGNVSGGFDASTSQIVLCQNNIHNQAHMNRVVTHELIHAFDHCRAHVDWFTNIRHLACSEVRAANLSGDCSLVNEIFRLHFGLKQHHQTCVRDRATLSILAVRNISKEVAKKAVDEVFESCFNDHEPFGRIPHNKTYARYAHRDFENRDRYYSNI
# Sequence of UniProt Q00973 (Q00973 whole entry, looked up): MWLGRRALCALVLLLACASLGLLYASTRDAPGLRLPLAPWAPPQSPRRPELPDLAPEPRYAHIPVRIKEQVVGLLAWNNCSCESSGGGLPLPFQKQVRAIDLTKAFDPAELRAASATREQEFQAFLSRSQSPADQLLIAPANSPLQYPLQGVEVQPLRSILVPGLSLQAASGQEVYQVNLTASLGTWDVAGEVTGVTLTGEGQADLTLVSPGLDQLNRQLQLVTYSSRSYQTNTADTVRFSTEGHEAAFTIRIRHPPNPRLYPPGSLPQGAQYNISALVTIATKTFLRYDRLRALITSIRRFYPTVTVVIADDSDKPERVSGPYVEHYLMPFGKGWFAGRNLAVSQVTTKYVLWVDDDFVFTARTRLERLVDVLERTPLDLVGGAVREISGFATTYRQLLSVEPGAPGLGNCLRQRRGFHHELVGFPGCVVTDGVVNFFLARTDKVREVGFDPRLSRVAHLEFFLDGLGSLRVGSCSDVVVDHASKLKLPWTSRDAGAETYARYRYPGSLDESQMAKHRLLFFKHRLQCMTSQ
# Sequence of UniProt P31751 (P31751 whole entry, looked up): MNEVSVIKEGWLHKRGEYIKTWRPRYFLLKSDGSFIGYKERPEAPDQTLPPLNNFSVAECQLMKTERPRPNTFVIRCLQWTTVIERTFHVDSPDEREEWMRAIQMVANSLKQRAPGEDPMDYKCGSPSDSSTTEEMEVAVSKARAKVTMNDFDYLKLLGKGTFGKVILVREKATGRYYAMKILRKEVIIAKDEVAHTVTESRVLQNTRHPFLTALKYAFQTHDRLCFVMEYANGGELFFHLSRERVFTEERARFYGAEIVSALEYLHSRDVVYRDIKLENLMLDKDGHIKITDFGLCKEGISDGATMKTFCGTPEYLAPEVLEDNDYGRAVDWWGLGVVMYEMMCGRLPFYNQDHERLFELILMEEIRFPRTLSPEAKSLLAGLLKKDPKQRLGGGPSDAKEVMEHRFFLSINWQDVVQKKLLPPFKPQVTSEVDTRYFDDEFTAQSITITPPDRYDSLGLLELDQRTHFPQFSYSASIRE
# Sequence of UniProt Q9H845 (Q9H845 whole entry, looked up): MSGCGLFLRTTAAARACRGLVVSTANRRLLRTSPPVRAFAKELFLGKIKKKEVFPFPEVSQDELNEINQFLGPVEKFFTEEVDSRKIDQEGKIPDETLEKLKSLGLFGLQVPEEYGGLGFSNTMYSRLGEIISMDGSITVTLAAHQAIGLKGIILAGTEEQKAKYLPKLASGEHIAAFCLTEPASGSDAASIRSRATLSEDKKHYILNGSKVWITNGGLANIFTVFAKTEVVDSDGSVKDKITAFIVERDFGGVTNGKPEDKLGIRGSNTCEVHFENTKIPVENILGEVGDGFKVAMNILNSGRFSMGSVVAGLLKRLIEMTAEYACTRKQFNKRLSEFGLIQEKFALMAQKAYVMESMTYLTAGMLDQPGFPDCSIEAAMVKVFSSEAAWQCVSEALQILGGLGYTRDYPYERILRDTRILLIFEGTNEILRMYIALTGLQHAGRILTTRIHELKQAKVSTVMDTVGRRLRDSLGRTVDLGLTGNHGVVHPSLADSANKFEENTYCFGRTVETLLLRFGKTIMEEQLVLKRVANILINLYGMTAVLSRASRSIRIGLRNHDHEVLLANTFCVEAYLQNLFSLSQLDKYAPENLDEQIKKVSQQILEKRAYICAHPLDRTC
# Sequence of UniProt Q9Y312 (Q9Y312 whole entry, looked up): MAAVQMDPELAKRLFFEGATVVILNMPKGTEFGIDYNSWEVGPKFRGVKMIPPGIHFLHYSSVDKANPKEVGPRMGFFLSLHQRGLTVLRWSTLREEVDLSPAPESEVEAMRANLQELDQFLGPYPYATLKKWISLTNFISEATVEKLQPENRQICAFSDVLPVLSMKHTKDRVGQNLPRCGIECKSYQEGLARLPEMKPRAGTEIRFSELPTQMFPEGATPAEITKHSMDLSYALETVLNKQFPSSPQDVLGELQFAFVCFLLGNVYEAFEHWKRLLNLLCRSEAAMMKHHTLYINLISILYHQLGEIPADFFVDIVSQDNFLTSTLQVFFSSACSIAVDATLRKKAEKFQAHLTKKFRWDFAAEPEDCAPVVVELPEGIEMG
Target,log2 fold change [1],log2 fold change [2],log2 fold change [3],log2 fold change [4],log2 fold change [5],log2 fold change [6],log2 fold change [7],log2 fold change [8],log2 fold change [9],log2 fold change [10]
ATP6V0A2 (UniProt Q9Y487),-0.009,0,-0.045,0.031,-0.025,0.031,0.024,0.041,-0.016,0.002
AKT2 (UniProt P31751),0.014,0.096,0.094,0.027,0.068,-0.023,0.019,0.028,-0.068,0.144
ABHD16A (UniProt O95870),-0.036,0.02,-0.048,0.161,0.208,-0.094,0.036,0.009,-0.005,0.023
BAP1 (UniProt Q92560),0.182,-0.013,-0.142,-0.048,-0.128,0.06,-0.104,-0.05,-0.078,-0.088
ARAF (UniProt P10398),0.014,0.096,0.061,0.014,0.26,-0.012,0.077,-0.187,-0.017,0.035
ACAD9 (UniProt Q9H845),-0.002,0.025,0.054,0.015,0.035,0.032,0.026,-0.002,-0.002,0.029
B4GALNT1 (UniProt Q00973),-0.176,-0.006,0.029,0.101,0.124,-0.038,-0.073,-0.189,0.069,-0.141
AKAP8L (UniProt Q9ULX6),0.001,0.085,0.074,0.026,-0.006,-0.058,-0.054,-0.027,-0.053,0.031
BOP1 (UniProt Q14137),-0.003,0.038,-0.144,0,-0.053,0.041,-0.153,-0.014,0.043,0.036
ALDH9A1 (UniProt P49189),0.131,0.021,0.035,-0.077,-0.023,0.013,-0.103,0.043,0.035,0.045
AAR2 (UniProt Q9Y312),0.075,0.089,-0.113,0.057,0.103,0.049,-0.003,-0.137,-0.008,0.043
ALG14 (UniProt Q96F25),0.111,0.018,-0.128,-0.085,0.084,0.088,0.053,0.002,-0.061,0.014
ATP23 (UniProt Q9Y6H3),0.021,-0.079,-0.017,0.033,0.051,0.027,0.009,0.033,0.007,-0.014
ACIN1 (UniProt Q9UKV3),0.116,-0.1,-0.033,0.006,0.051,0.007,0,-0.012,-0.041,-0.038
ALKBH5 (UniProt Q6P6C2),0.176,-0.637 (active),-0.126,0.139,0.056,-0.067,0.015,-0.032,-0.087,0.113
ATP6V0A1 isoform 3 (UniProt Q93050),-0.086,-0.041,-0.176,0.061,0,-0.008,-0.232,0.052,-0.066,-0.195
BCCIP (UniProt Q9P287),-0.024,0.045,0.019,-0.027,-0.029,0.015,0.013,0.035,-0.036,0.114
ANXA5 (UniProt P08758),-0.012,0.1,0.06,-0.039,0.009,0.002,0.013,0.038,0.022,-0.012
AARS2 (UniProt Q5JTZ9),0.148,-0.035,0.058,-0.019,0.083,0.011,0.025,0.021,-0.003,0.021
ATAD1 (UniProt Q8NBU5),0.037,0.036,0.295 (active),0.021,0.054,-0.022,0.059,0.123,0,-0.006
ADD2 (UniProt P35612),0.008,-0.011,0.025,0.004,-0.004,0.022,0.012,-0.005,0.004,0.016
ARFIP1 (UniProt P53367),0.217,-0.121,0.087,0.094,0.115,0.62,-0.126,-0.013,0,0.044
ANKRD29 (UniProt Q8N6D5),0.243,-0.445 (active),0.083,-0.021,0.223,-0.015,-0.046,0.098,-0.025,0.096
APPL1 (UniProt Q9UKG1),-0.049,0.162,0.055,0.012,0.055,0.016,0.038,-0.029,0.014,0.003
ATAD3A isoform 2 (UniProt Q9NVI7),-0.036,0.02,-0.045,0.006,-0.038,-0.013,-0.04,0.017,0.037,-0.101
ATIC (UniProt P31939),0.031,0.033,0.062,0.006,0.005,-0.067,0.094,0.016,-0.031,0.035
ACADM isoform 2 (UniProt P11310),-0.015,0.014,0.013,0.149,0.044,0.002,0.059,-0.001,0.008,0.067
